Screening results as filed in PubChem.
Most compounds without a hit are left out; they make up all but 21% or so of the library.
Pf growth 96h: P. falciparum growth inhibition at 96 hours. P. falciparum luciferase reporter growth, 96 h. 320,000 compounds, 6.9% hits. Potency, µM (titrated, usually from 28.7 µM), without a hit: top-dose activity change, negative = inhibition, actives largely listed as inhibitors; active = well fitted inhibition curve with a large enough effect; inconclusive = small, poorly fitted or top-dose-only effect, or another doubt; inactive = no such curve, though single readings can be large or run the other way; note: potency is the fitted concentration of half-maximal effect; % is set by controls: 0 for no effect and ±100 for the full control effect
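Cell-based qHTS: luciferase-tagged P. falciparum in erythrocytes (2% hematocrit, 0.05% parasitemia final) incubated with compounds for 96 hours, 37 C, 5% CO2; luciferase detection reagent then added and luminescence measured.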
SARS PLpro yeast: blocks SARS-CoV papain-like protease in a yeast assay. S. cerevisiae expressing SARS-CoV PLpro, growth rescue. AID 485353. Potency, µM (series often up to 32.9 µM), inactives show at the highest dose activity, positive = growth rescue, actives largely listed as activators. 330,000 compounds, 0.19% hits; note: potency is the fitted concentration of half-maximal effect; 0% is about no effect; nearly all actives have a fitted effect of over 55% in size
CHX counter: counter-screen hit for Shiga toxin inhibitors, cycloheximide | cell reporter, cycloheximide protein synthesis inhibition counterscreen | max response, % | 300,000 compounds, 12% hits; in the data active = max response mostly above about 13%, no sharp cut-off; inactive = mostly below about 14%; note: read at 38.3 µM for the half of the compounds with a filed dose; 0% is about no effect
Pf growth 48h: P. falciparum growth inhibition at 48 hours (one generation); Potency, µM (titrated, usually from 28.7 µM), for inactives: at the highest dose activity change, negative = inhibition, usual class: inhibitors; AID 504832; 310,000 compounds, 5.9% hits; P. falciparum luciferase growth in erythrocytes, 48 h; active = well fitted inhibition curve with a large enough effect; inconclusive = small, poorly fitted or top-dose-only effect, or another doubt; inactive = no such curve, though single readings can be large or run the other way; note: potency is the fitted concentration of half-maximal effect; % is set by controls: 0 for no effect and ±100 for the full control effect
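Compounds are pin-transferred into medium, infected erythrocytes (2% hematocrit, 0.1% parasitemia final) are added, and plates sit one parasite generation at 37 C in 5% CO2. Detection reagent is then added and luminescence measured.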
Shiga toxin inh: blocks Shiga toxin action in Vero cells; Vero cells, Shiga toxin protein synthesis inhibition reporter; inhibition, % at 38.7 µM; 290,000 compounds, 9.2% hits; in the data active = inhibition mostly above about 28%, no sharp cut-off; inactive = mostly below about 43%; note: 0% is about no effect
NS1 function inh: influenza NS1 inhibition. Potency, µM (doses to about 46.1 µM), for inactives: at the top dose activity, positive = more growth. 270,000 compounds, 0.4% hits. AID 2326; note: potency is the fitted concentration of half-maximal effect; actives are rising curves; nearly all actives have a fitted effect of over 50% in size
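A cell-based growth assay was used: compounds that relieve NS1-induced slow growth of budding yeast raise OD600. Assay medium was yeast nitrogen base with ammonium sulphate and -URA supplement, pH 6.0, with 2% galactose.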
Numbers without * were called inactive. Unless noted, calls come from the whole dose curve.

COc1ccc(-c2nc(-c3ccc(Br)cc3)no2)c(OC)c1 was read as Pf growth 96h inconclusive, CHX counter 39*, Pf growth 48h 203%, Shiga toxin inh 197* and NS1 function inh 5%.
Screening Cc1ccc(NC2CCCN(C(=O)c3ccoc3)C2)cc1C (stereo not given) returned Pf growth 96h 10µM*, SARS PLpro yeast 0%, CHX counter 6, Pf growth 48h 0%, Shiga toxin inh 22 and NS1 function inh 0%.
Screening O=C(Nc1ccc(Br)cc1)c1ccc2ncsc2c1 returned Pf growth 96h 244%, SARS PLpro yeast 0%, CHX counter 50*, Pf growth 48h 198%, Shiga toxin inh 89* and NS1 function inh -12%.
`C=CCN(c1ccccc1)S(=O)(=O)c1cccc(C(=O)Nc2ncccc2O)c1` gave Pf growth 96h inconclusive, SARS PLpro yeast 5% and Pf growth 48h 59%.
`O=C1CCCN1S(=O)(=O)c1ccc(F)cc1` gave Pf growth 96h -7%, SARS PLpro yeast -2%, CHX counter 12, Pf growth 48h 0%, Shiga toxin inh 17 and NS1 function inh 18%.
CC(C)c1ccc(S(=O)(=O)N2CCN(C(C)C(=O)Nc3ccccc3-c3ccccc3)CC2)cc1 (stereo not given) was read as Pf growth 96h 5.2µM*, SARS PLpro yeast 3%, CHX counter 1, Pf growth 48h 9.3µM*, Shiga toxin inh -8 and NS1 function inh inconclusive.
For Cc1ccc(Nc2nc(N)c([N+](=O)[O-])c(N3CCOCC3)n2)cc1 the results were Pf growth 96h inconclusive, SARS PLpro yeast -5%, CHX counter 12, Pf growth 48h -18%, Shiga toxin inh 1 and NS1 function inh 8%.
Screening CCOc1cc(/C=C/c2nc3ccccc3s2)ccc1OCC(=O)N1CCOCC1 returned Pf growth 96h 0%, SARS PLpro yeast 10%, CHX counter 16*, Pf growth 48h 0%, Shiga toxin inh 37* and NS1 function inh -28%.
Cc1c(OC(C)C(=O)NCCN2CCOCC2)ccc2c3c(c(=O)oc12)CCCC3 (stereo not given) was read as Pf growth 96h inconclusive, SARS PLpro yeast -6%, CHX counter 1, Pf growth 48h -19%, Shiga toxin inh -10 and NS1 function inh -9%.
For COc1cccc(-c2nc(-c3ccc4c(c3)-c3ccccc3S4(=O)=O)c(-c3ccccc3)[nH]2)c1OC the results were Pf growth 96h inconclusive, SARS PLpro yeast -13%, CHX counter -4, Pf growth 48h 9.3µM*, Shiga toxin inh 10 and NS1 function inh inconclusive.
`Oc1ccc2ccccc2c1/C=N/Nc1nnc(-c2ncc[nH]2)c2ccccc12` gave SARS PLpro yeast inconclusive, CHX counter 48*, Pf growth 48h 2.6µM*, Shiga toxin inh 25 and NS1 function inh -228%.
For COc1cccc(-c2nnc3sc(-c4ccccc4)nn23)c1 the results were Pf growth 96h 3.3µM*, SARS PLpro yeast -3%, CHX counter -4, Pf growth 48h inconclusive, Shiga toxin inh 23 and NS1 function inh -9%.
For Cc1ccc(C(=O)NC(=S)N2CCN(c3ccccc3F)CC2)cc1 the results were Pf growth 96h 36%, SARS PLpro yeast 1%, CHX counter 20, Pf growth 48h 16%, Shiga toxin inh 35* and NS1 function inh 11%.
Screening O=C(CS(=O)(=O)c1ccccc1)N1CCN(c2ccccc2)CC1 returned Pf growth 96h 40%, SARS PLpro yeast -1% and Pf growth 48h 36%.
For CC1(C(=O)NCC2CCCO2)Oc2cccnc2NC1=O (stereo not given) the results were Pf growth 96h inconclusive, SARS PLpro yeast 0%, CHX counter -3, Pf growth 48h 32%, Shiga toxin inh -11 and NS1 function inh 1%.
C/C(=N\NC(=O)c1ccc2c(c1)OCO2)c1ccc(O)cc1 was read as Pf growth 96h 0%, SARS PLpro yeast -2%, CHX counter 33*, Pf growth 48h 52%, Shiga toxin inh 41* and NS1 function inh -9%.
Screening O=C(NC1=NCCS1)c1cc(-c2ccc(-c3ccccc3)cc2)nc2ccccc12 returned Pf growth 96h 93%, SARS PLpro yeast -75%, CHX counter 24*, Pf growth 48h 75%, Shiga toxin inh 28 and NS1 function inh 0%.
